RECQ1 inh: qHTS Assay for Inhibitors of RecQ-Like Dna Helicase 1 (RECQ1); ATP-dependent DNA helicase Q1 (Homo sapiens), P46063; RECQ1 DNA unwinding, red fluorescence kinetic read; Potency, µM (doses to about 57.3 µM), for inactives: at the highest dose activity, negative = inhibition, actives largely listed as inhibitors; hit rate 0.54% among 240,000; AID 2549, 2010;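 also: plate controls were vehicle for no effect and no enzyme for full effect; nearly all actives have a fitted effect of over 30% in size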
Target sequence (P46063 whole entry, looked up): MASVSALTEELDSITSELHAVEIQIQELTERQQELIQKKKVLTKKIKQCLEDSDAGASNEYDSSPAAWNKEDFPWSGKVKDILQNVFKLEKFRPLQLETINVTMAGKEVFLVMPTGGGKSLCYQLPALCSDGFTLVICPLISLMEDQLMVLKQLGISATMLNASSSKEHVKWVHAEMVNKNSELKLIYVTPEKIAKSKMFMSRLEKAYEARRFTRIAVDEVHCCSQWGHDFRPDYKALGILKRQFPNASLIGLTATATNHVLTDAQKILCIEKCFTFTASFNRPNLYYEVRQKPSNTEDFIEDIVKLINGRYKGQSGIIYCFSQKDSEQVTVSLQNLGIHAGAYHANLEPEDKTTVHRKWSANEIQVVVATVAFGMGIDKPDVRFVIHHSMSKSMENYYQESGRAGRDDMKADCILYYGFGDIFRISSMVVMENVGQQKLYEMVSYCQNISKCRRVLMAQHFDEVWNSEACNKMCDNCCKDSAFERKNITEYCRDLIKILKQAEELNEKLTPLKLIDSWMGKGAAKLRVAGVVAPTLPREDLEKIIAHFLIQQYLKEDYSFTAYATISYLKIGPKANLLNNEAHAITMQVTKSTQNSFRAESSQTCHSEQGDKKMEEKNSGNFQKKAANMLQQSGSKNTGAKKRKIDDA
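RECQ1T1 50 nM; forked duplex (20 bp + 30-nt ss tails) 200 nM, ATP 2 mM final; pH 8.0, 2 mM MgCl2, 2.5 ug/ml poly(dI-dC); 15 min compound preincubation; discontinuous kinetic read over 2 h at RT.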
L3MBTL1 block: qHTS Assay for the Inhibitors of L3MBTL1; Lethal(3)malignant brain tumor-like protein 1 (Homo sapiens), Q9Y468; AlphaScreen L3MBTL1–H3K9me1 peptide binding; Potency, µM (highest dose often 57.1 µM), inactives show at the highest dose activity, negative = inhibition, actives largely listed as inhibitors; hit rate 0.66% among 230,000; also: nearly all actives have a fitted effect of over 60% in size
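First, the protein-peptide complex forms for 30 min at room temperature (L3MBTL1 50 nM, biotinylated H3K9me1 peptide 75 nM). Next, compounds are pin-transferred and incubated 30 min. Finally, AlphaScreen beads are added and read after 30 min.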
BLM helicase inh: qHTS Assay for Inhibitors of Bloom's syndrome helicase (BLM); RecQ-like DNA helicase BLM (Homo sapiens), P54132; recombinant BLM DNA unwinding, fluorescence dequenching; Potency, µM (titrated, usually from 56.1 µM), without a hit: top-dose activity change, negative = inhibition, hits mostly inhibitors; hit rate 0.2% among 350,000; AID 2528, 2010;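 also: plate controls were vehicle for no effect and no enzyme for full effect; nearly all actives have a fitted effect of over 35% in size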
APE1 inh: qHTS Assay for Inhibitors of the Human Apurinic/apyrimidinic Endonuclease 1 (APE1); hit rate 0.35% among 350,000; AID 2517, 2012; recombinant APE1, TAMRA/BHQ-2 abasic DNA cleavage fluorescence; DNA repair nuclease/redox regulator APEX1 (Homo sapiens), P27695; Potency, µM (series often up to 65.8 µM), for inactives: at the top dose activity change, negative = inhibition, usual class: inhibitors;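 also: plate controls were vehicle for no effect and reference inhibitor for full effect; nearly all actives have a fitted effect of over 55% in size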
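Measures dequenching upon AP-site incision of a 5'-TAMRA/3'-BHQ-2 THF-containing duplex, 50 nM; human APE1 0.75 nM after 15 min room-temperature exposure to compound; kinetic three-point read at one-minute spacing.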
WRN inhibitor: qHTS for Inhibitors of WRN Helicase. Bifunctional 3'-5' exonuclease/ATP-dependent helicase WRN (Homo sapiens), Q14191. WRN helicase unwinding, fluorescent forked duplex, kinetic. AID 651768, 2012. hit rate 0.46% among 360,000. Potency, µM (doses to about 114 µM), without a hit: top-dose activity change, negative = inhibition, hits mostly inhibitors; also: nearly all actives have a fitted effect of over 55% in size
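Kinetic red-fluorescence monitoring (525/598 nm) tracks WRN helicase activity after 100 nM fluorophore-quencher forked duplex and 2 mM ATP are added to 20 nM enzyme pretreated 15 min at room temperature with compound.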
FEN1 inh: qHTS Assay for the Inhibitors of Human Flap endonuclease 1 (FEN1) | Recombinant FEN1 flap cleavage, fluorescence, 15 min | AID 588795, 2011 | Potency, µM (series often up to 114 µM), for the others: at the highest dose activity change, negative = inhibition, most hits filed as inhibitors | hit rate 0.35% among 390,000 | P39748; also: nearly all actives have a fitted effect of over 65% in size
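Potency values derive from four-parameter Hill fits of normalized qHTS data. The reaction used 10 nM FEN1 preincubated 15 min at room temperature with compound, then 50 nM DNA substrate, read at 0 and 15 min.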
Active calls of the source: *; i = inactive; u = inconclusive; x = not tested or not shown; ! = not active in a repeat; [ ] = dose if it differs, or a comment. Hits are enriched below; roughly 1% of the tested compounds scored in any of these assays. Calls follow the shape of the dose curve; as a rule, active = well fitted curve in the direction sought with a large enough effect; inconclusive = small, poorly fitted or top-dose-only effect, or another doubt; inactive = no such curve, though single readings can be large; an effect the other way counts as inactive or inconclusive. Unless noted, % is scaled to controls: 0 for no effect and ±100 for the full control effect; potency is read from the fitted curve at half-maximal effect.

SMILES	RECQ1 inh	L3MBTL1 block	BLM helicase inh	APE1 inh	WRN inhibitor	FEN1 inh
O=C(Cc1cccc(NC(=O)C2CCCN(C(=O)C3CCCCC3)C2)c1)Nc1ccc(C(=O)N2CCCCC2)cc1 (stereo not given)	x	x	x	x	-4%	15%
COc1cc(/C=N/N2C(C)CCCC2C)cc(Br)c1O (stereo not given)	-15%	0%	0%	-1%	5%	-3%
CCCCCC(O)/C=C/C=C\CCCCCCCC(=O)O (stereo not given)	i	x	-7%	2%	x	x
Cc1ccc(CNc2ccc(N3CCN(C)CC3)cc2)cc1	x	x	x	19%	x	x
COc1cc2nc(NC3CCN(C)CC3)nc(NC3CCN(C)CC3)c2cc1OC	x	x	x	x	x	45µM*
O=C(COc1ccccc1F)NC1CC(=O)N(c2ccc3c(c2)OCCO3)C1 (stereo not given)	x	x	-1%	x	x	-13%
N#CC(C#N)=C1C=CC=CN1/C(=C\c1ccco1)C(=O)c1ccc(Cl)cc1	-2%	-8%	-12%	5%	22µM*	-14%
O=C1C2C(C(=O)N1/N=C/c1cc([N+](=O)[O-])ccc1O)C1C=CC2C12CC2 (stereo not given)	-1%	-6%	-1%	3%	5%	-17%
CCCNC(=O)c1cc(C2CCCCN2C(=O)c2cc(C(C)(C)C)nn2C)on1 (stereo not given)	x	x	x	x	0%[57.1 µM]	x
N#Cc1c(NC(=O)COC(=O)c2ccc(O)cc2O)sc2c1CCC2	x	u	x	12µM*	-12%[11.6 µM]	-12%
CCOC(=O)c1ccc(/C=C2/C=C(c3ccccc3)N(c3ccc(Cl)c(C(=O)O)c3)C2=O)cc1	-14%	-10%	-13%	7%	50µM*	-22%
Cc1ccc2nc(/C(C#N)=C\c3ccc(N4CCOCC4)o3)[nH]c2c1	2%	-9%	-12%	-1%	45µM*	u
O=C(COC(=O)c1cc(-c2cccc3ccccc23)nc2ccccc12)NC1CCS(=O)(=O)C1 (stereo not given)	4%	-3%	-9%	0%	79µM*	u
Cc1ccccc1C(=O)Nc1ccccc1C(=O)N1CCC(C)CC1	x	x	-2%	45%	1%	89µM*
O=c1c2oc3ccccc3c2n(Cc2ccccc2F)c(=O)n1Cc1ccccc1	x	x	-3%	x	x	13%
COc1ccc(-c2nnc3n2N=C(c2cc(OC)ccc2OC)CS3)cc1	-1%	x	1%	-5%	x	x
O=C(NN=Cc1ccc(O)c(O)c1)c1ccccc1	x	x	x	x	-18%	x
O=C(N/N=C/C=C/c1ccco1)c1cnccn1	9%	7.1µM*	-6%	3%	-30%	-5%
CCSC1=NSC2=NC(=O)/C(=C\c3coc4ccccc4c3=O)C(=N)N12	-5%	4%	-15%	-2%	u	u
Cc1ncc(C(O)c2ccccc2)n1Cc1ccccc1 (stereo not given)	x	x	x	x	-1%	x
C#CCOCCOCCOCCNc1nc(N2CCN(C(=O)CCCCCCCCCCNC(=O)[C@H]([C@@H](C)CC)n3cc(CCCCCN)nn3)CC2)nc(N2CCN(C(=O)CCCCCCCCCCNC(=O)[C@H](CO)n3cc(CCCCCN)nn3)CC2)n1	x	-10%	x	-30%	56µM*	u
CN(C)c1ccc(/C=C/C(=O)c2cc(Cl)ccc2O)cc1	-7%	32µM*	-24%	-5%	50µM*	-34%
Nc1cccc2nc3ccccc3cc12	14%	x	208%	u	2%	-2%
CCCS(=O)(=O)NC(=O)C1(C)CCN(C(=O)c2c(F)cccc2F)C1 (stereo not given)	x	x	x	x	0%	x
COc1ccc(-n2c(NC(=O)c3ccco3)c(C#N)c3nc4ccccc4nc32)cc1	17%	10%	32µM*	2%	50µM*	u
SMILES	RECQ1 inh	L3MBTL1 block	BLM helicase inh	APE1 inh	WRN inhibitor	FEN1 inh
O=C(CSCc1cccc(Br)c1)N=Nc1c(O)[nH]c2ccccc12	i	-7%	-11%	6%	-2%	-20%
COc1ccc(C2CC(c3ccccc3)Oc3cc(OC)ccc32)cc1 (stereo not given)	-10%	x	-10%	-6%	x	u
CCCC(NC(=O)Cc1c(C)c2cc3c(C)c(C)oc3c(C)c2oc1=O)C(=O)N[C@@H](Cc1ccccc1)C(=O)O (stereo not given in full)	x	x	-11%	21µM*	-16%	-3%
COc1[nH]c(/N=C/c2ccccc2)c(C#N)c1C#N	-19%	-7%	-1%	17%	-34%	50µM*!
Cc1ccc(-n2c(Cl)c(Cl)nc(Cl)c2=O)cc1	-10%	0%	-5%	-6%	22µM*	-30%
CC(C)(C)OC(=O)C[C@H]1C/C=C\C[C@H](CC(=O)N[C@@H](CO)Cc2ccccc2)C(=O)N[C@H](C(C)(C)C)COC1=O	x	2%	x	13µM*	-3%	1%
CC(C)N1CCC(C)(C(=O)Nc2cc(-c3ccccc3)nn2C)C1 (stereo not given)	x	x	x	x	5%	x
CC1Cc2ccccc2N1C(=O)COC(=O)c1ccc(N(C)C)cc1 (stereo not given)	x	13%	x	-4%	56µM*	-9%
CCOC(=O)C(C)C(C)=O (stereo not given)	-2%	0%	x	8%	16µM*	-168%
O=C(Nc1ccc(S(=O)(=O)Nc2nccs2)cc1)c1nn(-c2ccc(F)cc2)ccc1=O	x	x	-27%	-37%	50µM*	u
CC(=O)Nc1ccc(S(=O)(=O)Oc2cccc(/C=C3\SC(N)=NC3=O)c2)cc1	-6%	x	-13%	3%	79µM*	-9%
O=C(C[n+]1ccnc2ccccc21)c1ccc(Br)cc1	x	x	x	x	x	0%
O=c1oc2cc([N+](=O)[O-])ccc2nc1/C=C(\O)c1cccc(Br)c1	-3%	x	-6%	-2%	-9%	25µM*
Cc1nc(N=Nc2cc(S(=O)(=O)O)ccc2S(=O)(=O)O)c(COP(=O)(O)O)c(C=O)c1O	-30%	x	88%	16µM*	x	x

Bioassay records: PubChem, National Center for Advancing Translational Sciences (NCATS)
